High-throughput results deposited in PubChem BioAssay by several laboratories.
NRP1-CendR mod = modulators of CendR peptide binding to human neuropilin-1; inhibition, % at 25 µM; actives 0.85% (n = 360,000); AID 602438; FAM-RPARPAR peptide binding to NRP-1, fluorescence polarization;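 active = inhibition or corrected inhibition above about 18%, plus a signal ratio from 0.5 to 1.5, limit read from the data, passing the limit was not always enough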
PKA-R2B act = activates the human PKA-R2B holoenzyme complex; activation, % at 11.4 µM; PKA-R2B holoenzyme dissociation, Cy5-IP20 fluorescence polarization; R2B truncated from residue 108, S112A mutant; 0% DMSO only, 100% 113 µM cGMP; actives 0.079% (n = 340,000); P22694+P31323;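 active = activation above a cutoff set at the mean over all compounds plus 3 SD, cut at about 18% in these data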;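 also: higher means more holoenzyme dissociation and a rise in polarization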
ATG4B inhibitor = ATG4B (human) cysteine protease inhibition | ATG4B cleavage of LC3-PLA2, NBD-HPC fluorescence, 1 h | actives 0.51% (n = 340,000) | Q9Y4P1 | inhibition, % at 8.33 µM; in the data active = inhibition above about 40%
Target sequence (Q9Y4P1 whole entry, looked up): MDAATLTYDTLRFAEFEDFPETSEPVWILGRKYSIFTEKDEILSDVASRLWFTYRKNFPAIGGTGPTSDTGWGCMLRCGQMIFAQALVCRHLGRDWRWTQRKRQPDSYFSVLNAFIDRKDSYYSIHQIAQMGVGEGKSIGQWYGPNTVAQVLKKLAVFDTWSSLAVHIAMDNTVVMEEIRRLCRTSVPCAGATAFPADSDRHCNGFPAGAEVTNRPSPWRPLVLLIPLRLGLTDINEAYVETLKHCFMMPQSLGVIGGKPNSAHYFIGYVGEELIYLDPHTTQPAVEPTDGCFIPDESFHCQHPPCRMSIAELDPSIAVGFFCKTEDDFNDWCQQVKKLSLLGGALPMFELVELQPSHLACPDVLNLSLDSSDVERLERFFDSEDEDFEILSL
VLA-4 inh = inhibition in a human VLA-4 binding assay; actives 0.2% (n = 330,000); inhibition, % (about 7 µM as worked out from the volumes in the protocol); AID 2557; P13612; VLA-4 expressing cells, ligand binding flow cytometry
PKA-R1A act = activators of PKA-R1A complex | actives 0.083% (n = 340,000) | AID 504707 | P00514+P68181 | activation, % at 11.4 µM | PKA-R1A dissociation, Cy5-IP20 fluorescence polarization; scaled: DMSO 0%, 113 µM cGMP 100%;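 active = percent activation above the mean of all tested compounds plus 3 SD, cut at about 19% in these data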;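 also: higher means more PKAc released from R1A so a rise in polarization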
ATG4B confirm = confirmation of human ATG4B inhibitors; ATG4B protease fluorescent substrate cleavage assay; shares compounds with ATG4B inhibitor; AID 504757; inhibition, % at 8.33 µM; actives 92% (n = 320); in the data active = inhibition above about 39%
PLA2 ctr = counter-screen for ATG4B inhibitors: human phospholipase A2. purified PLA2, NBD-C6-HPC fluorescence, 45 min. inhibition, % at 8.33 µM. shares compounds with ATG4B inhibitor. actives 66% (n = 1,600)
Target sequence (P04054 whole entry, looked up): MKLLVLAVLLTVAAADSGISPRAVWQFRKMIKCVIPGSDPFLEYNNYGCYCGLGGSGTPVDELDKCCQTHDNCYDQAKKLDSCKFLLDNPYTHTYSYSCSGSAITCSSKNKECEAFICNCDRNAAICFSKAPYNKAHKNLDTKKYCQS
Active calls of the source: *. Hits are enriched below; roughly 1.6% of the tested compounds scored in any of these assays. Rule as the data show it, unless noted: active = inhibition above about 50%; inactive = the rest.

For COc1ccc(S(=O)(=O)n2nc(-c3cc(OC)c(OC)c(OC)c3)cc2N)cc1OC the results were NRP1-CendR mod -6.8, PKA-R2B act 2.1, ATG4B inhibitor -6.9, VLA-4 inh 14.8 and PKA-R1A act 13.7.
COc1cc(/C=C2\C(=O)N(c3ccc(NC(C)=O)cc3)N=C2c2ccccc2)ccc1O was read as NRP1-CendR mod -32.6, PKA-R2B act -2.4, ATG4B inhibitor -4.9, VLA-4 inh -4.2 and PKA-R1A act -3.1.
Screening O=C1CCCC2=C1C(c1ccncc1)c1c(nc(SCc3ccccc3Cl)[nH]c1=O)N2 (stereo not drawn) returned NRP1-CendR mod -29.8, PKA-R2B act 0.4, ATG4B inhibitor 76.8*, VLA-4 inh -2.0, PKA-R1A act 1.6 and PLA2 ctr 81.0*.
Screening Oc1[nH]c2ccc(Br)cc2c1N=NC(=S)Nc1ccc(F)cc1 returned NRP1-CendR mod -1.3, PKA-R2B act 5.2, ATG4B inhibitor -6.6, VLA-4 inh -2.3 and PKA-R1A act -4.0.
`CCOc1ccc(-c2nnc3ccc(SCC(=O)Nc4cc(C)on4)nn23)cc1` gave NRP1-CendR mod 0.4, PKA-R2B act 6.2, ATG4B inhibitor -2.4, VLA-4 inh 10.0 and PKA-R1A act -5.7.
`C/C=C/c1cccc(-c2nc(C(=O)NC3CCCC3)cc3c2[C@@H](CCO)N(S(=O)C(C)(C)C)C3)c1` (stereo partly drawn) gave NRP1-CendR mod -33.7.
CC(C)n1ncc2c(C(=O)Nc3ccc(S(C)(=O)=O)cc3)cc(C3CC3)nc21 was read as NRP1-CendR mod 0.4, PKA-R2B act 0.1, ATG4B inhibitor -7.8, VLA-4 inh 17.0 and PKA-R1A act -1.4.
`O=C1[C@H](Cc2ccccc2)NCC=CC[C@H](c2ccc(Cl)cc2)N1Cc1ccc(Cl)cc1` gave NRP1-CendR mod 5.6, PKA-R2B act 8.3, ATG4B inhibitor 45.5*, PKA-R1A act 13.8 and PLA2 ctr 80.5*.
O=C(NCc1ccc(Cl)cc1)c1ccccc1CCc1ccccc1 was read as NRP1-CendR mod 2.7, PKA-R2B act -8.3, ATG4B inhibitor 55.0*, VLA-4 inh 2.5, PKA-R1A act -0.3 and PLA2 ctr 52.7*.
`COC(=O)[C@]1(Cc2ccccc2)N[C@H](CN(C)C(=O)COc2ccccc2)[C@@H]2C(=O)N(Cc3ccccc3)C(=O)[C@@H]21` gave NRP1-CendR mod -5.8, PKA-R2B act -7.6, VLA-4 inh 24.8 and PKA-R1A act -6.5.
Screening COc1ccccc1NS(=O)(=O)c1cc(NC(=O)CCNC(C)=O)ccc1C returned NRP1-CendR mod 1.1, PKA-R2B act 0.3, ATG4B inhibitor -6.0, VLA-4 inh 11.1 and PKA-R1A act -6.4.
Fc1cccc2sc(Nc3nnc(-c4ccccc4)o3)nc12 was read as NRP1-CendR mod -17.9, PKA-R2B act -3.7, ATG4B inhibitor 4.7, VLA-4 inh 1.0 and PKA-R1A act -4.8.
`Fc1ccc(CNc2nc(-c3ccco3)cc(C(F)(F)F)n2)cc1` gave NRP1-CendR mod -16.7, PKA-R2B act -1.5, ATG4B inhibitor 41.3*, VLA-4 inh 13.6, PKA-R1A act -4.2 and PLA2 ctr 52.3*.
Screening CCOC(=O)C1CCCN(C(=O)c2sc(-c3ccccc3)nc2C)CC1 (stereo not drawn) returned NRP1-CendR mod 0.9.
`Fc1ccc(CNC(=S)Nc2ccc(Cl)cc2)cc1` gave NRP1-CendR mod 9.4, PKA-R2B act -0.5, ATG4B inhibitor 43.5*, VLA-4 inh 5.2, PKA-R1A act -20.4 and PLA2 ctr 52.2*.
Screening COc1ccc(C)cc1N1C(=N)/C(=C2/Nc3ccccc3S2)C(c2ccccc2)C1=O (stereo not drawn) returned NRP1-CendR mod -6.9, PKA-R2B act -14.0, ATG4B inhibitor 50.5*, VLA-4 inh 0.9, PKA-R1A act -1.0 and PLA2 ctr 28.9.
`CCOC(=O)c1cnn(-c2ccccc2)c1NC(=O)CN1CCCCC1` gave NRP1-CendR mod -1.9, PKA-R2B act -5.0, ATG4B inhibitor 2.5, VLA-4 inh 4.6 and PKA-R1A act -9.0.
Screening COC(=O)c1ccccc1NC(=O)CCCn1nc([N+](=O)[O-])cc1C returned NRP1-CendR mod -16.3, PKA-R2B act -4.7, ATG4B inhibitor -3.7, VLA-4 inh 13.9 and PKA-R1A act -13.8.
For Cc1ccc(NC2=C/C(=N\S(=O)(=O)c3cccs3)c3ccccc3C2=O)c(C)c1 the results were NRP1-CendR mod 11.6, PKA-R2B act -7.2, ATG4B inhibitor 56.3*, VLA-4 inh 6.7, PKA-R1A act 2.8 and PLA2 ctr 60.5*.
`O=C(N/N=C/c1ccc(-c2ccc(S(=O)(=O)Nc3ncccn3)cc2)o1)c1cc2ccccc2cc1O` gave NRP1-CendR mod -153.4, PKA-R2B act -8.0, ATG4B inhibitor 75.1*, VLA-4 inh 1.8, PKA-R1A act -0.2, ATG4B confirm 37.5 and PLA2 ctr 16.4.
`COc1cc(NC(=S)NCCc2ccc(S(N)(=O)=O)cc2)c(OC)cc1Cl` gave NRP1-CendR mod 9.5, PKA-R2B act 5.5, ATG4B inhibitor 2.0, VLA-4 inh 4.6 and PKA-R1A act -0.2.
OCc1cccc(-c2cnc3c(Nc4cccc(OC(F)(F)C(F)F)c4)nccn23)c1 was read as NRP1-CendR mod -9.3.
COc1ccc(NC(=O)N(C)C[C@H]2Oc3c(NC(=O)C4CCCCC4)cccc3C(=O)N([C@H](C)CO)C[C@@H]2C)cc1 was read as NRP1-CendR mod -13.1, PKA-R2B act 3.3, ATG4B inhibitor -5.3, VLA-4 inh -15.0 and PKA-R1A act -5.0.
Brc1cc(-c2ccccc2)nc(-c2ccccc2)n1 was read as NRP1-CendR mod -5.3, ATG4B inhibitor 0.3 and VLA-4 inh 13.5.
`CCn1c(SCc2ccccc2Cl)nc2nc3c(cc2c1=O)CCCC3` gave NRP1-CendR mod -7.0, PKA-R2B act 0.9, ATG4B inhibitor 40.5*, PKA-R1A act -9.9, ATG4B confirm 66.1* and PLA2 ctr 27.3.
For CC(Sc1ncnc2sc(-c3ccccc3)cc12)C(N)=O (stereo not drawn) the results were NRP1-CendR mod 15.7, PKA-R2B act 2.5, ATG4B inhibitor 48.3*, VLA-4 inh 7.9, PKA-R1A act -8.2 and PLA2 ctr 61.9*.
CC1(C)Cc2ccccc2-c2nnc(SCC(=O)Nc3nc4ccccc4s3)n21 was read as NRP1-CendR mod 10.3, PKA-R2B act -2.9, ATG4B inhibitor 41.8*, VLA-4 inh 28.9, PKA-R1A act 2.1 and PLA2 ctr 50.7*.
For COc1ccc(S(=O)(=O)N2CCCCC2)cc1NC(=S)Nc1cccc(Cl)c1C the results were NRP1-CendR mod -13.8, PKA-R2B act -1.1, ATG4B inhibitor 71.4*, VLA-4 inh 14.8, PKA-R1A act 2.9 and PLA2 ctr 73.0*.
